High-throughput results from PubChem BioAssay.
A selection: hits, their analogues and other compounds. The true share with any hit is near 2.4%.
D2 PAM-1: Beta-Arrestin HTS for Positive Allosteric Modulators of the Human D2 Dopamine Receptor: Potentiators; D(2) dopamine receptor (Homo sapiens), P14416; DiscoveRx D2 beta-arrestin cells, luminescence, 90 min; 100% = 57 uM dopamine signal; potentiation, % (no concentration beside the values); hit rate 0.23% among 360,000; AID 624464, 2012; in the data active = potentiation above about 50%; inconclusive = mostly about 30% to 49%
Target sequence (P14416 whole entry, looked up): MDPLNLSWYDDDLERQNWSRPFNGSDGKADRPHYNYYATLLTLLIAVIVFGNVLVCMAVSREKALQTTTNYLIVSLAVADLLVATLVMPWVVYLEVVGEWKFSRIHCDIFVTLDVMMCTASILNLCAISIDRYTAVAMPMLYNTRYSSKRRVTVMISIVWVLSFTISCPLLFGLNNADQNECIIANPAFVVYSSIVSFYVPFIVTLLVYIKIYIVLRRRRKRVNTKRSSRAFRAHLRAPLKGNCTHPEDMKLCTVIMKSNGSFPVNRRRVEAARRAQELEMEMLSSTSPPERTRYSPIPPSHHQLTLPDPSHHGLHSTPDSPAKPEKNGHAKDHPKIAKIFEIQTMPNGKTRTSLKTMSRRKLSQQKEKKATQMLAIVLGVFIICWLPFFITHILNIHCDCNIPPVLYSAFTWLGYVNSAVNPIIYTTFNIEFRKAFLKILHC
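D2 cells co-treated with compound plus 50 nM dopamine (EC20) for 90 min at 37 deg C to detect potentiation. Beta-arrestin recruitment was read as enzyme-fragment luminescence after 1 h at ambient temperature. Full response was set by 57 uM dopamine.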
D2 ag-1: HTS Assay for Allosteric Agonists of the Human D2 Dopamine Receptor: Primary Screen for Agonists | HEK293 T-REx D2 cells, calcium flux agonist mode | hit rate 0.53% among 340,000 | D(2) dopamine receptor (Homo sapiens), P14416 | AID 485358, 2010 | activation, % at 2 µM;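 active = activation over 3 SD above normal in the single-dose calcium agonist read, cut at about 30% in these data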
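Tetracycline-induced HEK293 T-REx cells with force-coupled D2 receptor, plated overnight at 30 C, loaded with no-wash calcium dye. After a 10 s baseline, compound was pin-added and calcium flux read kinetically for 180 s; calcium rises flagged agonists.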
D2 PAM-2: HTS Assay for Positive Allosteric Modulators of the Human D2 Dopamine Receptor: Primary Screen for Potentiators | D(2) dopamine receptor (Homo sapiens), P14416 | HEK293 T-REx D2, calcium flux, EC20 dopamine potentiation | potentiation, % at 10 µM | hit rate 0.34% among 340,000 | AID 485347, 2010;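 active = potentiation over 3 SD above the plate norm, cut at about 30% in these data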
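Potentiation of an EC20 dopamine calcium response measured kinetically over 180 s, after a preceding 180 s compound-only read flagging agonists. Cells: inducible Hek293 Trex D2 line, 4000/well, cultured overnight at 30 C before dye loading.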
D2 antag: HTS Assay for Allosteric Antagonists of the Human D2 Dopamine Receptor: Primary Screen for Antagonists. AID 485344, 2010. inhibition, % at 10 µM. D(2) dopamine receptor (Homo sapiens), P14416. HEK293 TREx D2 cells, calcium flux, dopamine EC80. hit rate 2% among 340,000; in the data active = inhibition above about 30%; inactive = below that, where a call was filed
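HEK293 T-REx D2 cells, tet-induced, calcium dye no-wash. Cpd pintool add, 180 s kinetic, then EC80 DA, 180 s kinetic. Ca flux read.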
D2 ag-2: Beta-Arrestin HTS for Positive Allosteric Modulators of the Human D2 Dopamine Receptor: Agonists | activation, % (concentration not given with the values) | hit rate 0.084% among 360,000 | DiscoveRx PathHunter D2 beta-arrestin, luminescence, 90 min; 100% = 57 uM dopamine signal | AID 624465, 2012; in the data active = activation above about 40%; inconclusive = between about 15% and that limit
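Agonist mode: compounds alone added to overnight-plated D2 PathHunter cells for 90 min at 37 C, with 57 uM final dopamine (EC100) defining full response. Beta-arrestin recruitment detected by chemiluminescent reagent, read after 1 h at ambient temperature.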
Hits are given with their value; i = inactive; ? = inconclusive; nt = no result shown.

SMILES | D2 PAM-1 | D2 ag-1 | D2 PAM-2 | D2 antag | D2 ag-2
COC(C[C@H](O)C[C@H](O)[C@H](C)OCc1ccccc1)OC | i | i | i | 38 | i
NC(=S)NN=C(c1ccc(F)cc1)C1CC1 | i | nt | nt | nt | i
CCOc1ccc(C(=O)O/N=C(\N)c2ccccn2)cc1 | 54.9 | i | i | i | ?
CCOC(=O)c1c(SCC(=O)Nc2nc3ccccc3s2)nc(=O)[nH]c1C | nt | i | i | nt | nt
O=C(Nc1cccnc1)c1ccc(CN2CCc3ccccc3C2)cc1 | i | i | i | 66 | i
Cc1ccc2[nH]c(=O)c3cc(C(=O)NC4CCC(C)CC4)sc3c2c1 (stereo not given) | nt | i | i | nt | nt
Cc1cc(C)nc(/N=C(\N)Nc2ccc(-c3ccccc3)cc2)n1 | i | i | i | i | i
COc1cc(/C=C2\SC(=Nc3ccccc3)NC2=O)cc(Cl)c1O | i | 74 | i | 38 | i
Oc1cc2c(cc1CN1CCN(c3cccc(C(F)(F)F)c3)CC1)CCC2 | i | i | i | 56 | i
O=C(c1ccco1)N1CCN(C2CN(Cc3ccc(F)cc3)S(=O)(=O)C2)CC1 (stereo not given) | i | nt | nt | nt | i
CCOc1ccc(/C=N/Nc2nc(=O)[nH]nc2C)cc1OC | i | i | 44 | i | i
CC(C)C(=O)Nc1nnc(Cc2ccccc2)s1 | i | i | i | 30 | i
CCc1cccc(CC)c1NC(=O)/C(C#N)=C/c1ccccc1C(F)(F)F | 96 | i | i | i | i
O=C(CCN1CCN(c2ccccc2F)CC1)c1ccc(Br)cc1 | i | i | i | 34 | i
Cc1c(Cl)c([N+](=O)[O-])nn1CC(=O)NCc1ccco1 | i | i | i | 42 | i
COCCCNC(=O)CN1C(=O)COc2ccc(S(=O)(=O)N3CCOCC3)cc21 | i | i | i | i | i
COc1ccc(OCCOC(=O)c2ccc(F)c(S(=O)(=O)N3CCOCC3)c2)cc1 | i | i | i | 49 | i
O=C(Nc1ccccc1)c1ccc2snnc2c1 | i | i | i | i | i
CC(=O)C1=NOC(CNC(=O)c2c(-c3ccccc3Cl)noc2C)C1 (stereo not given) | i | i | 31.7 | i | i
Cc1ccc(OCCCC(=O)N(C)CC(=O)Nc2ccccc2Cl)cc1 | i | i | i | i | i
CCOC(=O)c1c(C)[nH]c(CCC(=O)NCc2cc(Br)ccc2OC)c1C | nt | i | i | nt | nt
Cc1ccc(C(=O)N2CCN(c3ccc([N+](=O)[O-])cc3)CC2)o1 | i | i | i | i | i
Cc1ccc(/C=C/C(=O)c2cc(Br)ccc2OC(=O)c2ccco2)cc1 | i | i | i | 35 | i
COc1ccc(Nc2c3c(nc4ccc(NC(=O)c5cc(Cl)ccc5OC)cc24)CCCC3)cc1OC | nt | nt | i | nt | nt
COc1ccc(C2C(C(=O)O)CCC(=O)N2c2ccc(OC)cc2)cc1 (stereo not given) | i | i | i | i | i
SMILES | D2 PAM-1 | D2 ag-1 | D2 PAM-2 | D2 antag | D2 ag-2
COCc1nnc(NC(=O)c2ccc(S(=O)(=O)N3CCCCCC3)cc2)o1 | i | i | 31.9 | i | i
C[C@@H]1NC(=O)c2cc([N+](=O)[O-])cc(I)c2OCC[C@@H](C(N)=O)NC(=O)[C@H](CCCCN)NC1=O | i | i | i | i | i
COc1ccc(OC)c(CNc2nc3ccccc3n2CCN2CCCCC2)c1 | i | i | i | 34 | i
COc1cccc(OC)c1C(=O)OCC(=O)N1CCC(Cc2ccccc2)CC1 | i | nt | nt | nt | i
COc1ccccc1NS(=O)(=O)c1cccc(C(=O)NCC(c2ccccc2OC)N2CCCC2)c1 (stereo not given) | i | i | i | i | i
CCc1ccc(NC(=O)NNC(=O)CCc2ccccc2)cc1 | i | i | i | i | i
Cc1ccc(-n2ncc3c(N4CCN(Cc5ccccc5)CC4)ncnc32)cc1Cl | nt | nt | i | nt | nt
O=C(CCSCc1ccccc1Cl)NCCc1ccccc1 | nt | i | i | nt | nt
